This is a sample that favours compounds with a hit; in the whole collection about 9.9% have one here.
MCF10A rereplic: A quantitative high throughput screen for small molecules that induce DNA re-replication in MCF 10a normal breast cells | Potency, µM (series often up to 46.1 µM), without a hit: at the top dose activity, positive = re-replication, hits mostly activators | MCF 10A DNA re-replication, Hoechst nuclear intensity, 48 h | 350,000 tested, 2.9% active | AID 624296, 2012; note: potency is the fitted concentration of half-maximal effect; % of control where 0% means no effect; nearly all actives have a fitted effect of over 50% in size
IL1B secr inh: qHTS for Inhibitors of Inflammasome Signaling: IL-1-beta AlphaLISA Primary Screen; THP-1 LPS/ATP IL-1B secretion, AlphaLISA, 16 h; stronger effect = lower value; activity change, % at 57.5 µM; 360,000 tested, 4.7% active; in the data active = activity change below about -50%; inconclusive = mostly about -30% to -49%; note: % is set by controls: 0 for no effect and ±100 for the full control effect
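THP-1 cells pretreated 1 hr with compounds (up to 57.5 uM final), then stimulated with LPS (250 ng/mL final) plus ATP (1.25 mM final); secreted IL-1B measured by AlphaLISA after 16 hr, decreased signal indicating inhibition.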
KB-3-1 tox: qHTS assay for MDR1-selective chemotherapeutics: Primary screen using the parental adenocarcinoma cell KB-3-1 | KB-3-1 viability, CellTiter-Glo ATP luminescence, 72 h | Potency, µM (series often up to 46.1 µM), hits mostly cytotoxic | 400,000 tested, 1.4% active | AID 1347075, 2019; note: potency is the fitted concentration of half-maximal effect; % is set by controls: 0 for no effect and ±100 for the full control effect; nearly all actives have a fitted effect of over 60% in size
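KB-3-1 parental drug-naive adenocarcinoma cells in DMEM/10% FBS, incubated 72 h at 37 C with pin-transferred compounds across a concentration series. Viability by CellTiter-Glo luminescence; concentration-response curves fitted after normalization.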
SW480 rerep: A quantitative high throughput screen for small molecules that induce DNA re-replication in SW480 colon adenocarcinoma cells. SW480 DNA re-replication, Hoechst DNA content imaging, 48 h. Potency, µM (doses to about 46.1 µM), without a hit: at the top dose re-replication activation, hits mostly activators. 340,000 tested, 1.8% active; note: potency is the fitted concentration of half-maximal effect; % of control where 0% means no effect; nearly all actives have a fitted effect of over 55% in size
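First, 250 cells per well were seeded. Next, compound or vehicle (23 nL) was pinned in, plates sat 48 hr at 37 C. Finally Hoechst was added for 40 min before fluorescence scanning.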
KB-V1 cytotox: qHTS assay for MDR1-selective chemotherapeutics: Primary screen using the drug-selected MDR subline cells KB-V1; KB-V1 MDR cells viability, CellTiter-Glo, 72 h; Potency, µM (series often up to 46.1 µM), hits mostly cytotoxic; 400,000 tested, 3.4% active; note: potency is the fitted concentration of half-maximal effect; % is set by controls: 0 for no effect and ±100 for the full control effect; nearly all actives have a fitted effect of over 60% in size
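KB-V1 MDR subline cells in DMEM (phenol-red free, 10% FBS) exposed to compounds in qHTS concentration series for 72 h at 37 degrees C. Viability read by CellTiter-Glo luminescence; concentration-effect curves fitted after normalization and correction.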
* hit, by the source's call; i = inactive; ? = inconclusive; . = no result shown; ! = not active in a repeat; [ ] = remark or other dose. Unless noted, calls come from the whole dose curve; as a rule, active = well fitted curve in the direction sought with a large enough effect; inconclusive = small, poorly fitted or top-dose-only effect, or another doubt; inactive = no such curve, though single readings can be large; an effect the other way counts as inactive or inconclusive.

SMILES	MCF10A rereplic	IL1B secr inh	KB-3-1 tox	SW480 rerep	KB-V1 cytotox
O=C(CCOc1ccccc1)Nc1ccnn1C1CCN(CCc2ccccc2)CC1	5.4%	-51.5*	i	1.3%	i
CC1=C(C(=O)Nc2cccc(C(=O)N3CCC(C(N)=O)CC3)c2)SCCO1	0.6%	13.9	i	0.8%	?
Nn1c(SCC(=O)Nc2cc(S(=O)(=O)N3CCOCC3)ccc2Cl)nnc1-c1cccnc1	-1.4%	8.2	i	-1.7%	i
O=C(Nc1ccncc1)Nc1ccc(Cl)cc1	0.5%	-94.4*	i	-1.0%	i
COc1cc(C2=NC(CO)(CO)CO2)cc(OC)c1OC	-9.3%	-72.3*	i	-6.0%	i
CCOC(=O)N1CCN(C(=O)c2ccc3c(c2)N=C(CC)c2cc(C)ccc2S3)CC1	0.4%	-4.1	i	-16.2%	i
O=C1CC(N2CCCCCC2)C(=O)N1c1ccc(F)cc1 (stereo not given)	13µM*	-17.6	i	?	?
CCc1ccc(/C=C2/Sc3ccccc3N(CC(=O)NCCCN3CCOCC3)C2=O)cc1	?	-65.2*	i	?	i
CN(C)N1C(N)=C(C#N)C(c2ccccc2)C2=C1CC(C)(C)CC2=O (stereo not given)	-20.7%	-11.3	i	2.4%	i
CCOC(=O)c1sc2nc(CC(=O)OC)nc(NCc3ccc(Cl)cc3)c2c1C	-2.9%	?	i	1.3%	?
CCOc1ccc(OCCC(=O)OCC(=O)N2CCN(S(=O)(=O)c3ccc(Cl)cc3)CC2)cc1	?	-85.3*	i	?	i
CC1(C(=O)NCCC#N)CCN1C(=O)CC(c1ccccc1)c1ccccc1 (stereo not given)	.	-50.4*	i	.	i
COc1ccc2[nH]c(=O)c(CNc3cccc(C)c3)cc2c1	9.0%	15.4	?	1.1%	5.8µM*
Cc1cc(/C=N/NC(=O)c2cccc([N+](=O)[O-])c2)c(C)n1-c1ccccc1	8.9%	-79.7*	i	-3.4%	?
Cc1ccc(Nc2nc(NCc3cccs3)nc3ccsc23)c(C)c1	.	-51.0*	?	.	?
CC1CCCN(CCCOc2ccccc2-c2ccccc2)C1 (stereo not given)	4.1%	-81.6*	i	27.0%	?
COc1cc(/C=C(\NC(=O)c2ccccc2)C(=O)N2CC3CC(C2)c2cccc(=O)n2C3)cc(OC)c1OC (stereo not given)	0.1%	-1.8	i	-5.6%	i
Cn1c(=O)c2c(nc(NCCCO)n2CCc2ccccc2)n(C)c1=O	-3.8%	24.7	i	-7.6%	i
CC(C)OCCCNc1ncnc2c1cnn2-c1ccccc1	22.3%	-11.5	i	5.2%	14.6µM*
O=C(CSc1ccc2nnc(-c3ccccn3)n2n1)Nc1ccc(F)cc1F	2.2%	-0.9	.	2.0%	.
CC(CNC(=O)c1cnn(-c2ccc(F)cc2)c1-n1cccc1)c1ccccc1 (stereo not given)	.	.	?	.	20.6µM*
CCOC(=O)C1CCN(C(=O)CNC(=O)Cn2c(C)cc3ccccc3c2=O)CC1	?	-14.9	i	-5.8%	i
COc1cccc(/C=N/Nc2nc3ccccc3[nH]2)c1OC	33.0%	-11.6	i	-0.7%[9.22 µM]	i
CC(=O)Nc1ccc(-c2csc(-c3cccnc3)n2)cc1	1.9%	-55.0*	i	7.6%	i
Cc1ccc(N=C2NC(=O)/C(=C\c3ccc(C)s3)S2)cc1	3.2%	-11.2	i	0.9%	i
SMILES	MCF10A rereplic	IL1B secr inh	KB-3-1 tox	SW480 rerep	KB-V1 cytotox
O=C(CCN1CCOCC1)c1ccc(N2CCCCC2)cc1	?	-72.5*	?	17.6%	i
CSCCC1NC2(C(=O)Nc3c(C)cc(Cl)cc32)[C@@H]2C(=O)N(C3CCCC3)C(=O)[C@H]12 (stereo not given in full)	26.8%	-8.6	?	?	4.61µM*
O=C1NC(c2ccccc2O)Nc2ccccc21 (stereo not given)	2.0%	20.6	i	-1.5%	i
Cc1ccc(-n2ncc3c(NNC(=O)Cc4ccccc4)ncnc32)cc1	23.1µM*	0.0	i	-16.8%	?
C[C@H](CO)N1C[C@H](C)[C@@H](CN(C)S(=O)(=O)c2ccc(F)cc2)Oc2c(NC(=O)NC3CCCCC3)cccc2C1=O	-0.1%	-56.2*	i	-7.0%[9.22 µM]	i
CC(C)OCCCn1c(=O)c2ccccc2n2c(CCC(=O)NC3CCN(Cc4ccccc4)CC3)nnc12	0.2%	-51.3*	i	1.2%	i
Cc1cccc(NC(=O)CN(CC2CCCO2)C(=O)c2oc3ccc(F)cc3c2C)c1C (stereo not given)	15.5%	-17.4	i	-0.7%	5.17µM*
CCN(CC)c1ccc(SS(=O)(=O)O)cc1	-3.3%	-71.4*!	?	3.7%	?
COC(=O)c1cccc(NC(=O)Nc2ccc(Cl)cc2)c1	?	.	i	-53.5%	?
NNC(=O)c1cc(-c2cccs2)nc2ccccc12	?	3.5	i	?	i
CCOc1cccc(C(=O)Nc2ccc(N3CCCC3)cc2)c1	6.4%	-29.2	?	?	i
O=c1c(/C=N/N2CCOCC2)c(C(F)(F)F)[nH]n1-c1ccccc1	15.6%	-2.2	i	-5.4%	i
O=C(N/N=C/c1ccco1)c1ccc(NC(=O)c2ccccc2Cl)cc1	0.1%	-15.7	i	-127.2%	i
COc1ccc(F)cc1-c1cc(NC=O)c2ncc(-c3cccc(C(F)(F)F)c3)n2c1	.	2.5	23.1µM*	.	?
CCOc1ccc2nc(NC(=O)CN3CCN(CC)CC3)sc2c1	9.6%	4.6	i	2.7%	i
Cn1c(=O)oc2cc(S(=O)(=O)Nc3cccc(C(=O)O)c3)ccc21	-1.6%	20.1	i	-11.4%	i
CCCCN(CC(=O)NCCOC)C(=O)Cn1nnc2ccccc21	10.6%	0.0	i	3.6%	i
N#CC1c2ccccc2-c2ccccc2N1C(=O)c1ccccc1 (stereo not given)	.	63.9	?	.	14.6µM*
O=S(=O)(Nc1ccc(Cc2ccncc2)cc1)c1ccc(Cl)c(Cl)c1	53.1%	-9.8	?	?	5.8µM*
OC1(c2cccc(C(F)(F)F)c2)CCN(CCN2CCCCC2)CC1	?	1.1	i	-1.4%	i
O=C(NCCO)c1ccc(Oc2ccc(C(F)(F)F)cc2[N+](=O)[O-])cc1	-0.7%	-1.8	i	-137.1%	i

Screening results deposited in PubChem BioAssay by National Center for Advancing Translational Sciences (NCATS).
